An excerpt weighted towards active compounds, which were near 2% of everything screened.
Insulin prom up: MIN6 insulin promoter up-regulation; MIN6 insulin promoter-GFP reporter, high-content imaging; stronger effect = higher value; z-score at 5 µM; hit rate 0.3% among 190,000;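 active = z-score above 3 at 5 µM with at least 500 cells counted in the well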
eIF4E-4G inh: inhibitors of eIF4E and eIF4G interaction in translation initiation. P63073+Q04637. TR-FRET eIF4E-eIF4GI(517-606) binding, 2 h. inhibition, % at 21.7 µM. hit rate 0.37% among 220,000. AID 782;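 active = inhibition above about 30%, limit read from the data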;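 note: 0% = full FRET control wells and 100% = background wells lacking eIF4GI fragment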
Autophagy HCS: alters autophagy in cells; MEF GFP-LC3 puncta imaging; test concentration mostly 10 µM; AID 463193; calls only at 10 µM (by protocol); hit rate 0.98% among 190,000;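 active = percentage of spot-positive cells more than 3 SD above its plate mean, without a fluorescence outlier flag or 80% toxicity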;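 note: spot-positive cell cutoff set from DMSO-treated cells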
Insulin prom inh: TRM-6 insulin promoter activity inhibition. TRM-6 cells (human fetal islet line), insulin promoter-eGFP reporter, imaging; reporter expression induced with tamoxifen. inhibition, % at 2 µM. hit rate 0.9% among 130,000. AID 1273;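 active = inhibition above the mean plus 3 SD, with well images judged a real hit on visual review, cut at about 60% in these data, passing the limit was not always enough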
PERK inh: blocks human PERK kinase | Q9NZJ5 | inhibition, % at 5.6 µM | AID 1416 | CHO PERK-DD fusion, SEAP luminescence translation reporter | hit rate 0.17% among 220,000;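 active = inhibition above the mean inhibition of all tested compounds plus 3 SD, set separately per screening campaign, cut at about 2.9% in these data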;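 note: PERK kinase domain activated by AP20187 dimerizer at 100 nM; 0% = DMSO with dimerizer and 100% = rapamycin at 8.4 µM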
* = called active by the depositor; i = inactive; x = no result given; + = active, no number.

SMILES	Insulin prom up	eIF4E-4G inh	Autophagy HCS	Insulin prom inh	PERK inh
CCCCC(=O)Nc1cc(Cl)ccc1C(=O)O	-0.45	4	i	x	0
CC(C)C(NC(=O)C(Cc1ccccc1)NC(=O)OCc1ccccc1)C(=O)O (centres undefined)	x	-1	i	x	1
O=C(O)C1CC=CCC1C(=O)NNc1ccccc1 (centres undefined)	-0.09	-4	i	x	0
COc1ccc(-c2cc(C3CC3)nc(SCC(=O)c3cccs3)c2C#N)cc1	0.33	5	+	x	0
O=C(CN1CCOc2ccccc21)NCc1ccc(Cl)cc1	-0.03	8	i	15	1
N#CCCN(C(=O)COC(=O)c1cccc(S(=O)(=O)Nc2ccc([N+](=O)[O-])cc2)c1)c1ccccc1	0.04	2	i	69*	1
Cc1ccc(CNC(=O)CSc2ccsc2[N+](=O)[O-])cc1	x	-2	i	x	1
CC1=C(CC(=O)c2ccc(Cl)cc2)C(=O)c2ccccc2C1=O	x	0	i	14	2.9*
O=C(NCc1ccncc1)c1cccc(F)c1	-0.71	-1	i	-29	1
O=C(c1cccc(C(=O)N2CCN(c3ccccc3)CC2)c1)N1CCN(c2ccccc2)CC1	-1.4	1	i	-41	-1
Cc1ccc(C(CC(=O)NCCCN(C)C)c2ccc(OC(C)C)cc2)cc1 (centres undefined)	0.07	0	x	x	-2
CCN(CC)S(=O)(=O)c1ccc(OC)c(NC(=O)Cc2cccs2)c1	1.7	34*	i	x	-1
Nc1cc2c(cc1C(=O)c1ccc(Cl)cc1)OCCO2	-0.17	0	i	76*	2
COc1ccc(C(=O)Cn2c(NCCO)nc3ccccc32)cc1OC	x	-5	i	87*	0
Cc1ccc(S(=O)(=O)c2cc3ccccc3oc2=Nc2ccc3c(c2)OCO3)cc1	-2.3	0	+	40	0
COc1ccc(Cn2nnc3c(=O)[nH]c(C(=O)NCCc4ccc(F)cc4)nc32)cc1OC	1.9	5	i	90*	3
COc1cc([N+](=O)[O-])ccc1NC(=O)CC(C)C	-0.05	3	i	0	1
CCCN(CCC)CCCNC(=S)Nc1ccc2nc(N3CCCC3)cc(C)c2c1	-0.61	1	i	x	0
CCN1C(=O)c2cccc3c(NC(=O)c4cccc(N5C(=O)CCC5=O)c4)ccc1c23	0.95	-4	i	x	0
CNS(=O)(=O)c1cnccc1N1CCN(c2cccc(C(F)(F)F)c2)CC1	1	-8	i	-53	0
Cc1ccc(N2C(=N)/C(=C3/Nc4ccccc4S3)C(c3ccccc3)C2=O)cc1 (centres undefined)	-0.44	-9	+	x	0
CCCc1cc(C(F)(F)F)c(C#N)c(=O)[nH]1	0.3	0	i	68*	1
Cc1ccc2c(c1)C(O)(CC(=O)/C=C/C=C/c1ccccc1)C(=O)N2 (centres undefined)	0.81	5	i	-7	0
C(=C\c1nc2ccccc2[nH]1)/c1ccccc1	x	0	i	93*	0
Cc1cc(/C([O-])=C(/C(=S)Nc2ccc(F)cc2)[n+]2ccccc2)c(C)n1Cc1ccccc1Cl	-0.01	0	i	x	0
SMILES	Insulin prom up	eIF4E-4G inh	Autophagy HCS	Insulin prom inh	PERK inh
Cc1nc2c3cc(Cl)ccc3n(CCN3CCCCC3)c2s1	-1.1	-8	+	-34	-1
COCCCn1c(N)c(-c2nc3ccccc3n2C)c2nc3ccccc3nc21	0.41	2	i	-46	-2
CN(C)c1ccc(C(=O)N/N=C/c2cc(Br)cc(Br)c2O)cc1	4.7*	10	x	x	2
Cc1cc([N+](=O)[O-])ccc1NCc1ccco1	-0.1	-2	i	x	0
CC(CN(C)Cc1ccccc1)OC(=O)c1ccccc1F (centres undefined)	-0.41	6	i	30	0
CCN1C=C(Cc2cccs2)C2=C(C1)C(c1cccs1)C(C#N)=C(N)O2 (centres undefined)	-0.85	5	i	x	-1
Cc1cccc(NC(=O)c2ccc(NCCc3ccccc3)c([N+](=O)[O-])c2)c1	-0.12	0	+	-7	1
Cc1cc(C)c(C)c(OCCCN(C)C)c1	0.06	7	i	29	0
COc1ccc(N2CCN(C(CNC(=O)c3ccc4c(c3)OCO4)c3ccco3)CC2)cc1 (centres undefined)	0.8	0	i	22	0
COc1ccc(CCNC(=O)C2CCN(S(=O)(=O)c3c(C)noc3C)CC2)cc1OC	-0.71	-3	i	66*	-1
Nc1nnc(Cc2ccc(Cl)cc2Cl)s1	0.45	0	i	-97	0
COc1cc2c(cc1OC)-c1nnc(C)n1C(C)(C)C2	-1.4	2	i	19	1
Cc1ccc(NC(=O)CSc2nc3ccccc3c(=O)n2CCCN2CCCCC2)cc1C	-1.1	-4	+	-26	-1
C#CC[N+](C)(C)C(C#Cc1ccccc1)CC=C (centres undefined)	-0.46	-1	i	2	0
Cc1cc(C)cc(NC(=O)/C=C/c2ccc([N+](=O)[O-])s2)c1	6*	2	i	x	1
CCc1nc2ccccc2c2nc3ccccc3n12	-0.84	6	i	6	-2
Cc1[nH]c2ccccc2c1/C=N/Nc1nc(Nc2ccc(F)cc2)nc(N2CCOCC2)n1	-0.48	5	+	-31	0
O=c1ncn(-c2ccccc2F)c2ncccc12	-0.32	-8	i	x	1
Cn1c(SCc2cc([N+](=O)[O-])cc3c2OCOC3)nnc1-c1ccccn1	0.16	-1	i	0	1
O=[N+]([O-])/C=C/c1c(OCc2ccccc2)ccc2ccccc12	x	0	i	43	0
Cc1cc(C)nc(N(C#N)S(=O)(=O)c2ccccc2)n1	0.51	3	i	82*	2
O=C(c1cccc(F)c1)n1nnc2ccccc21	-0.81	-3	i	81*	1
CNC(=O)COC(=O)c1cc(SC)ccc1Cl	0.25	1	+	x	0
COc1cc(C2c3c(oc4ccccc4c3=O)C(=O)N2Cc2ccncc2)ccc1O (centres undefined)	1.1	-6	i	x	-1
Cc1nc(SCC(=O)Nc2nc3ccccc3s2)c(C#N)c(C)c1C	-0.28	8	i	15	0
Cn1cc(CN2CCc3ccccc3C2)c2ccccc21	-1	-8	i	81*	0
CC(CC(C)C(=O)Nc1ccccc1C(C)(C)C)C(=O)O (centres undefined)	x	-3	i	25	0
COc1cccc(N2CCN(c3ncccn3)CC2)c1	3.1*	13	i	x	1
CC(=O)CCc1c(C)c2cc(C)ccc2[nH]c1=O	-1.2	-11	i	70*	-1
CCN1C(=O)/C(=C/C=C2/Sc3ccccc3N2CCO)SC1=S	1.4	-4	i	x	2
